CCHF vOTU inh = CCHFV vOTU protease inhibitors, primary screen, biochemical, Pep-AMC substrate, fluorescence | Crimean-Congo hemorrhagic fever virus L polyprotein viral ovarian tumor (vOTU) protease … | inhibition, % at 11.5 µM | 370,000 tested, 0.55% active | AID 651958, 2012; in the data active = inhibition above about 30%
PfHsp40 rescue = rescue of yeast from PfHsp40 toxicity, primary screen, S. cerevisiae, ATP luminescence; 340,000 tested, 0.68% active; AID 504582, 2011; S. cerevisiae expressing PfHsp40, growth rescue; growth rescue, % at 12.5 µM; in the data active = growth rescue above about 28%, passing the limit was not always enough; inconclusive = no clear call, values can overlap the other calls;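 note: yeast W303a lacking pdr1 and pdr3 grown in galactose medium; growth measured after three days at 30 °C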
BJeLR lethal = MLPCN primary cell-based screen for lethality selective to Ras in HRASV12 cells; BJeLR (HRASV12) viability, CellTiter-Glo ATP luminescence, 48 h; inhibition, % (concentration not given with the values); 300,000 tested, 0.17% active; AID 1554, 2009; in the data active = inhibition above about 50%; inconclusive = no clear call, values can overlap the other calls
Sa RN4220 lethal = growth inhibition of S. aureus RN4220, primary screen, OD600. 16 h. inhibition, % (test concentration not listed). 330,000 tested, 0.33% active; in the data active = inhibition above about 85%
ugtP null kill = growth inhibition of ugtP-null S. aureus, primary screen, RN4220 ugtP deletion, OD600; 16 h; 330,000 tested, 0.54% active; growth inhibition, % (concentration not given with the values); in the data active = growth inhibition above about 68%
A number is an active result; ! = repeats disagree. Shown are actives, neighbours in structure and some others; about 1.6% of the full set was active somewhere.

Cc1ccc(/C=C2\SC(=S)N(CCCC(=O)N3CCOCC3)C2=O)cc1 was read as CCHF vOTU inh inactive, PfHsp40 rescue inactive, BJeLR lethal 89, Sa RN4220 lethal inactive and ugtP null kill inactive.
`CCC1SC(=NN=Cc2ccco2)N(Cc2ccc(F)cc2)C1=O` (stereo not drawn) gave Sa RN4220 lethal inactive and ugtP null kill inactive.
Cc1ccc(CNC(=O)c2ccc(Cn3nc(C)c(Cl)c3C)o2)cc1 was read as CCHF vOTU inh inactive, PfHsp40 rescue 154, BJeLR lethal inactive, Sa RN4220 lethal inactive and ugtP null kill inactive.
`Cc1cc(C(=O)NN=Cc2cccs2)n[nH]1` gave Sa RN4220 lethal inactive and ugtP null kill inactive.
Screening CC(=NNC(=S)Nc1ccc(F)cc1)C1CC1 returned Sa RN4220 lethal inactive and ugtP null kill inactive.
For O=C(N/N=C/c1ccncc1)c1cc2ccccc2cc1O the results were CCHF vOTU inh inactive, PfHsp40 rescue 187.2 and BJeLR lethal inactive.
Screening Oc1ccc(Cl)c2cccnc12 returned CCHF vOTU inh inactive, PfHsp40 rescue inactive, Sa RN4220 lethal 97.1 and ugtP null kill 98.2.
CCS(=O)(=O)N1CCC(C(=O)NC2CCCCC2)CC1 was read as CCHF vOTU inh inactive, PfHsp40 rescue inactive, BJeLR lethal inactive, Sa RN4220 lethal inactive and ugtP null kill inactive.
Screening Cc1ccc(S(=O)(=O)N2[C@@H](c3ccc(Br)cc3)C(C(=O)O)=CC[C@H]2c2cccc(Cl)c2)cc1 returned CCHF vOTU inh inactive, PfHsp40 rescue inactive, Sa RN4220 lethal inactive and ugtP null kill inactive.
Cc1c(N)c(C(C)(C)C)cc(C(C)(C)C)c1[N+](=O)[O-] was read as CCHF vOTU inh inactive, PfHsp40 rescue inactive, BJeLR lethal inactive, Sa RN4220 lethal inactive and ugtP null kill 95.
For COc1ccc(-c2oc3ccc(-c4cc(OC)c(OC)c(OC)c4)cc3c2-c2ccc(OC)cc2)cc1 the results were CCHF vOTU inh inactive, BJeLR lethal inactive, Sa RN4220 lethal inactive and ugtP null kill inactive.
CN(C)C(=O)N1CCC(C(=O)NC2CCCCCCC2)CC1 was read as CCHF vOTU inh inactive, PfHsp40 rescue 33, BJeLR lethal inactive, Sa RN4220 lethal inactive and ugtP null kill inactive.
Screening COc1nc(NCCc2ccc(OC)c(OC)c2)nc(OC)n1 returned CCHF vOTU inh inactive, PfHsp40 rescue inactive, BJeLR lethal inactive, Sa RN4220 lethal inactive and ugtP null kill inactive.
`CN1CC=C(/C=C/c2ccc(-c3ccccc3)cc2)CC1` gave BJeLR lethal inactive, Sa RN4220 lethal inactive and ugtP null kill 92.9.
`O=C1C2C(C(=O)N1N=Cc1ccc(N3CCCCC3)o1)C1C=CC2C12CC2` (stereo not drawn) gave Sa RN4220 lethal inactive and ugtP null kill inactive.
`CSCCC(NC(N)=O)C(=O)NCc1ccc(Cl)cc1` (stereo not drawn) gave CCHF vOTU inh inactive, PfHsp40 rescue 80.4, BJeLR lethal inactive, Sa RN4220 lethal inactive and ugtP null kill inactive.
For CCc1ccccc1NS(=O)(=O)c1ccc(SC)cc1 the results were CCHF vOTU inh inactive, PfHsp40 rescue inactive, BJeLR lethal inactive, Sa RN4220 lethal 94.8 and ugtP null kill 89.1.
`COc1ccc(C(=O)CN2C(=O)c3ccccc3S2(=O)=O)cc1` gave CCHF vOTU inh inactive, BJeLR lethal inactive, Sa RN4220 lethal inactive and ugtP null kill inactive.
C[C@@]12C(=O)Nc3ccc(Br)cc3C(=O)N1C1c3cc(Br)ccc3OCC1C2c1ccccc1 (stereo partly drawn) was read as Sa RN4220 lethal inactive and ugtP null kill inactive.
For CC(C)Cc1cc(C(=O)N2N=C(C(F)F)CC2(O)C(F)F)c2ccccc2n1 (stereo not drawn) the results were CCHF vOTU inh inactive, PfHsp40 rescue inactive, BJeLR lethal inactive, Sa RN4220 lethal inactive and ugtP null kill inactive.
For COc1ccccc1C(=O)Nc1nc2ccccc2s1 the results were CCHF vOTU inh inactive, PfHsp40 rescue inactive and BJeLR lethal inactive.
For COc1ccc(SCC(C)CN2CCC(NC(=O)OCc3ccccc3)CCC2=O)cc1 (stereo not drawn) the results were Sa RN4220 lethal inactive and ugtP null kill inactive.
Cc1nn(C(C)(C)C)c(OC(=O)c2cccs2)c1S(=O)(=O)c1ccccc1 was read as CCHF vOTU inh inactive, PfHsp40 rescue 67, BJeLR lethal inactive, Sa RN4220 lethal inactive and ugtP null kill inactive.
`Cn1c(N)c(S(=O)(=O)NCc2ccccc2)c(=O)n(C)c1=O` gave CCHF vOTU inh inactive, PfHsp40 rescue inactive, BJeLR lethal inactive, Sa RN4220 lethal inactive and ugtP null kill inactive.
Screening NCCCCC(N)c1cn(C(CCC(=O)O)C(=O)N2CCNCC2)nn1 (stereo not drawn) returned Sa RN4220 lethal inactive and ugtP null kill inactive.
Screening COc1ccc(-c2c(C)oc3ccc(C)cc23)cc1 returned CCHF vOTU inh inactive, PfHsp40 rescue inactive, BJeLR lethal inactive, Sa RN4220 lethal inactive and ugtP null kill 84.
For COc1cccc(C=NNC(=O)CON=C(C)c2cccs2)c1OC the results were Sa RN4220 lethal inactive and ugtP null kill inactive.
`COc1ccc(C=C2C(=O)c3ccccc3C2=O)cc1O` gave CCHF vOTU inh inactive, PfHsp40 rescue inactive, BJeLR lethal inactive, Sa RN4220 lethal inactive and ugtP null kill inactive.
For CC1CCCN(C(=O)CCc2ccccc2)C1 (stereo not drawn) the results were CCHF vOTU inh inactive, PfHsp40 rescue inactive, BJeLR lethal inactive, Sa RN4220 lethal inactive and ugtP null kill inactive.
`N#C/C(=C/c1ccccc1)C(=O)NCc1ccccc1` gave CCHF vOTU inh inactive, PfHsp40 rescue inactive, BJeLR lethal inactive, Sa RN4220 lethal inactive and ugtP null kill inactive.
For Clc1nc(-c2ccccn2)nc2scc(-c3ccccc3)c12 the results were CCHF vOTU inh inactive, PfHsp40 rescue 399.6, BJeLR lethal inactive, Sa RN4220 lethal inactive and ugtP null kill inactive.
Screening Oc1ccc(N=Nc2ccccc2C(F)(F)F)c2cccnc12 returned CCHF vOTU inh inactive, PfHsp40 rescue inactive, BJeLR lethal inactive, Sa RN4220 lethal 96.5 and ugtP null kill 99.2.
O=C(NN=Cc1ccc(OC(=O)c2ccccc2Cl)cc1)c1cc(O)cc(O)c1 was read as Sa RN4220 lethal inactive and ugtP null kill inactive.
`Cc1ccc(CS/C(Nc2ccccc2C)=C(\C#N)C(N)=O)c(C)c1` gave CCHF vOTU inh inactive, PfHsp40 rescue inactive, BJeLR lethal inactive, Sa RN4220 lethal inactive and ugtP null kill 95.1.
For CCOC(=O)c1c(N)sc(C(O)(C(F)(F)F)C(F)(F)F)c1-c1ccc(Cl)cc1 the results were CCHF vOTU inh inactive, PfHsp40 rescue inactive, BJeLR lethal inactive, Sa RN4220 lethal 100 and ugtP null kill 100.
Oc1ccc(O)c2c1C1(Cl)C(Cl)=C(Cl)C2(Cl)C1(Cl)Cl was read as CCHF vOTU inh inactive, PfHsp40 rescue 82.7, Sa RN4220 lethal inactive and ugtP null kill inactive.
`COc1ccc(CN2Cc3cccc4c3C(CC2=O)C(O)C(O)C4)cc1` (stereo not drawn) gave Sa RN4220 lethal inactive and ugtP null kill inactive.

Screening results as filed in PubChem BioAssay.
